Bioassay records as filed in PubChem BioAssay.
RORg inh: ROR gamma (mouse) transcription inhibition | Drosophila S2 Gal4-RORgamma UAS-luciferase reporter, 20 h | Potency, µM (highest dose often 53.6 µM), inactives show at the highest dose activity change, negative = inhibition, actives largely listed as inhibitors | 5.4% of 310,000 active | AID 2551; further: nearly all actives have a fitted effect of over 60% in size
Target sequence (P51450 whole entry, looked up, the tested form may be a part): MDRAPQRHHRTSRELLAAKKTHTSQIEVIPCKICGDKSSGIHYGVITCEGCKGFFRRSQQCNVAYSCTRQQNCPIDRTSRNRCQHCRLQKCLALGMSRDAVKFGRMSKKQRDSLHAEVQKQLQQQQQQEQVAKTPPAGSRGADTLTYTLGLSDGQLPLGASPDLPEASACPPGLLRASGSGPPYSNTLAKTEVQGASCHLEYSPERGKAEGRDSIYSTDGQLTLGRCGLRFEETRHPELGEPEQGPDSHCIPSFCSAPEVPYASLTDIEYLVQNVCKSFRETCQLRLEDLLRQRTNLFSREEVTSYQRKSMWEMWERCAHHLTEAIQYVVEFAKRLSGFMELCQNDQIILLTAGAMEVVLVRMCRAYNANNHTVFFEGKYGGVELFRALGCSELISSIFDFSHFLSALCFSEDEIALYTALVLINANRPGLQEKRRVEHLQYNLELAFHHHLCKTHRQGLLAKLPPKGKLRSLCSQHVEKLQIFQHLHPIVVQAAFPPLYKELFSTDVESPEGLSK
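Drosophila S2 cells stably expressing Gal4-DBD/mouse RORγ fusion under metallothionein promoter plus UAS-luciferase; compound 1 h, then 700 uM CuSO4 induction for 20 h at ambient temperature; inhibition read as reduced luminescence.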
Gal4-VP16 FLuc: inhibits Gal4-VP16 luciferase reporter, ROR gamma counter-screen; 3.5% of 310,000 active; Potency, µM (series often up to 53.6 µM), for inactives: at the top dose activity, negative = inhibition, hits mostly inhibitors; Drosophila S2 Gal4-VP16 UAS-luciferase, luminescence, 20 h;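 further: Gal4-VP16 expression switched on by copper sulfate through the metallothionein promoter; nearly all actives have a fitted effect of over 50% in size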
Tau FP inhib: inhibitors of human tau fibril formation. P10636. K18 P301L tau heparin fibrillization, Alexa594 FP, 6 h. Potency, µM (series often up to 57.7 µM), for the others: at the highest dose activity, negative = inhibition, usual class: inhibitors. 0.39% of 280,000 active. AID 1468; further: nearly all actives have a fitted effect of over 55% in size
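FP of Alexa 594-tau after heparin (20 uM) induction. Substrate: human K18 P301L, 15 uM unlabeled, 0.24 uM labeled. Buffer 100 mM sodium acetate pH 7. 6 hr, 37 C.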
Tau fluor cs: counter-screen for tau fibril formation inhibitors; tau K18 P301L Alexa594 fluorescence, heparin fibrillization; Potency, µM (doses to about 57.7 µM), for inactives: at the top dose activity change, negative = decrease; 0.93% of 280,000 active; further: nearly all actives have a fitted effect of over 55% in size
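Human tau K18 P301L (15 uM unlabeled, 0.24 uM Alexa 594-labeled) in 100 mM sodium acetate pH 7 with 20 uM heparin, 6 hr at 37 C. ThT 30 uM added, 1 hr ambient; Alexa 594 FP and total fluorescence read at 555/632 nm.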
Tau fibril ThT: tau fibrillization inhibition (ThT binding); P10636; recombinant tau K18 P301L (four-repeat tau fragment), heparin-induced fibrillization, ThT fluorescence; Potency, µM (series often up to 57.4 µM), inactives show at the highest dose activity, negative = inhibition, hits mostly inhibitors; 2.1% of 270,000 active; AID 1460; further: nearly all actives have a fitted effect of over 55% in size
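Aggregation was driven by heparin (20 uM final) acting on recombinant tau […] bearing P301L in 100 mM sodium acetate pH 7; fibrils were detected with Thioflavin T.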
Numbers without * were called inactive; ? = inconclusive; · = no result given; [ ] = dose if it differs, or a comment. Rows were chosen to be rich in hits. Some 7.3% of all compounds tested hit in one or more screens of this group. The call rests on the fitted dose curve; in most records, active means well fitted curve in the direction sought with a large enough effect; inconclusive means small, poorly fitted or top-dose-only effect, or another doubt; inactive means no such curve, though single readings can be large; an effect the other way counts as inactive or inconclusive. On the % scale 0 is the no-effect control and ±100 the full control effect; potency means the concentration at half of the fitted maximal effect.

SMILES	RORg inh	Gal4-VP16 FLuc	Tau FP inhib	Tau fluor cs	Tau fibril ThT
COc1ccccc1CNc1ncnc2ccc(-c3cccnc3)cc12	?	-4%	-1%	-18%	1%
CN(C)c1ccc(N/C=C/C(=O)C(C)(C)C)cc1	?	?	?	?	16µM*
Cn1c2ccccc2c2nnc(NN)nc21	-13%	0%	?	-17%	?
COc1ccccc1CNS(=O)(=O)c1c(C)nc2sccn2c1=O	-16%	-6%	0%	-2%	2%
CN(C)CCNC(=O)c1cc2c(s1)-c1ccc(Cl)cc1SC2	10µM*	?	·	·	·
CO[C@@H]1COC(=O)C/C=C\[C@@H](C)[C@H](OC)COC(=O)C/C=C\[C@H]1C	-13%[10 µM]	0%[10 µM]	-4%[11.6 µM]	-4%[11.6 µM]	-7%[11.5 µM]
Oc1ccccc1/C=N/NC(=S)NC1CC2CCC1C2 (centres undefined)	6.3µM*	10µM*	4%	?	-8%
CC(C)[C@@H](CC(=O)N[C@@H]1CCNC[C@H]1C(=O)N[C@H](CC(=O)N[C@@H](CCC(=O)O)CC(=O)O)Cc1c[nH]c2ccccc12)NC(=O)C[C@H](Cc1ccccc1)NC(=O)[C@@H]1CNCC[C@H]1N	1%	-9%	-9%	-1%	3%
CCN(CC)c1ccc(/C=N/Nc2ccc(C)cc2)c(O)c1	1%	-5%	-15%	?	25µM*
Cc1ccccc1NC(=O)COC(=O)c1ccccc1SCC(=O)N1CCCC1	19%	13%	·	·	·
COC(=O)c1ccc(/C=N/n2c(C)nc3ccccc3c2=O)cc1	21%	2%	·	·	·
Cc1onc(-c2ccccc2Cl)c1C(=O)Nc1ccc(CN2CCCC2)cc1	-16%	-1%	1%	2%	-2%
COc1cc2c(-c3ccc(C)cc3)nc3c(c(C)nn3-c3ccccc3)c2cc1OC	·	·	-3%	-5%	-1%
CC(=O)Nc1ccc(-c2csc(N/N=C(/C)c3ccccc3)n2)cc1	-20%	16%	?	11µM*[quencher]	·
Cc1ccc(OCC(=O)Nc2ccncc2)c(C)c1	4%	16µM*	·	·	·
COCc1nc2ccccc2n1Cc1ccc(C(C)(C)C)cc1	·	·	3%	-6%	-9%
Cc1ccc2nc(/N=C(\N)NC(=O)NC3CCCCC3)nc(C)c2c1	-67%	7.1µM*	-3%	-14%	?
COc1cc(/C=N/NC(=O)c2cccc(NC(=O)c3ccccc3)c2)ccc1O	?	12%	·	·	·
O=C(Nc1ccc(-c2nc3ccccc3s2)c(O)c1)C1=COCCO1	0.5µM*	?	?	-18%	?
COc1cc(/C=N/N(C)c2ccccc2)ccc1O	1%	-11%	10%	?	13µM*
Cn1c(CCNC(=O)c2ccccc2Cl)n[nH]c1=S	-19%	-3%	12%	10%	0%
O=C(NCc1ccccc1Cl)C1CCCN1C(=O)Nc1ccccc1 (centres undefined)	5%	0%	·	·	·
O=C1NN(c2ccccc2)C(=O)/C1=C/c1ccc(-c2ccc(C(=O)O)cc2)o1	22%	-9%	·	·	·
CCN1c2ccccc2-c2nc(SCC(=O)NCc3ccccc3)ncc2S1(=O)=O	·	·	-12%	-13%	11%
O=C(N/N=C/c1ccc(Br)o1)/C(=C/c1ccc([N+](=O)[O-])cc1)NC(=O)c1ccccc1	10µM*	?	6%	-28%	?
SMILES	RORg inh	Gal4-VP16 FLuc	Tau FP inhib	Tau fluor cs	Tau fibril ThT
Cc1ccc(NS(=O)(=O)c2ccc3[nH]c4c(c3c2)CCCCCC4)cc1Cl	·	·	-9%	7.1µM*[quencher]	-6%
CCCOc1ccc(C2CC(=O)Nc3cc(OC)c(OC)cc32)cc1 (centres undefined)	?	-18%	·	·	·
COC(=O)N/N=C/c1ccccc1OCc1ccccc1	?	1%	4%	10%	4%
N#Cc1c(Nc2ccccc2Cl)s[nH]c1=O	1.3µM*	3.2µM*	8.9µM*	?	7.9µM*
CN1CCN(C(c2ccc(Br)cc2)c2cc(Cl)c3cccnc3c2O)CC1 (centres undefined)	2.8µM*	0.79µM*	·	·	·
CCOC(=O)c1cnc(-n2nc(C)cc2C)nc1Oc1ccc(C(=O)OC)cc1	-22%	3%	-6%[0.0958 µM]	4%[0.0958 µM]	·
COc1cccc(NC(=S)N(CCCN2CCOCC2)C(C)c2cc3ccccc3o2)c1 (centres undefined)	11µM*	?	-2%	-27%	-17%
Nc1nc2ccccc2n1CCOc1ccc(Cl)cc1	?	-12%	·	·	·
